This is a sample that favours compounds with a hit; in the whole collection about 5.2% have one here.
PLK1 PBD block: inhibitors of human PLK1 polo-box domain binding. Plk1 PBD binding of FITC phosphopeptide, fluorescence polarization. P53350. actives 2.8% (n = 360,000). Potency, µM, inactives show max response, negative = inhibition, most hits filed as inhibitors; note: series mostly up to about 57 µM; nearly all actives have a fitted effect of over 65% in size
VDR inh: vitamin D3 receptor (human) inhibition; P11473; VDR-SRC2-3 peptide fluorescence polarization, 2 h; Potency, µM, inactives show max response, negative = inhibition, hits mostly inhibitors; actives 0.93% (n = 400,000); AID 504847
Target sequence (P11473 whole entry, looked up): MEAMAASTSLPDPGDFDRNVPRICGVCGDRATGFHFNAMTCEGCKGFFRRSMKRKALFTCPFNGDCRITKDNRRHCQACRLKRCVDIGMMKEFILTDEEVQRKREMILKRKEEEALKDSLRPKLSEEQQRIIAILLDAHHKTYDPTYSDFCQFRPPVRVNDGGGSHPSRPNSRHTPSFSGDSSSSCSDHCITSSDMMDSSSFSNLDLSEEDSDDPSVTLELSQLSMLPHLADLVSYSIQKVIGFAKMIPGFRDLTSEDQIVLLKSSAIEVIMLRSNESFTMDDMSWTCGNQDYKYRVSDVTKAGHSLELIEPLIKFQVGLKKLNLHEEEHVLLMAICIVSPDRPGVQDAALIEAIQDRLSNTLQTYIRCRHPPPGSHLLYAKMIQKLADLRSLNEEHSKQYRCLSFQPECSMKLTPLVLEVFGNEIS
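Signal is fluorescence polarization, reporting how far test compounds block the interaction of VDR with the SRC2-3 coregulator peptide after a 2 h room-temperature incubation.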
Sfp inh: inhibitors of Bacillus subtilis Sfp phosphopantetheinyl transferase. actives 3.5% (n = 310,000). Q9F4F7. Potency, µM, without a hit: largest response in the series, negative = inhibition, actives largely listed as inhibitors. Biochemical Sfp PPTase activity, qHTS. AID 1490;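 note: the enzyme is Sfp with the accession as filed and its product quenches rhodamine fluorescence; 0% = enzyme reaction without inhibitor and -100% = no enzyme wells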
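After 15 min at room temperature with compound, 15 nM Sfp received 5 uM rhodamine-CoA plus 12.5 uM BHQ-2-ybbR (50 mM Hepes pH 7.6, 10 mM MgCl2). Rate came from the fluorescence difference over 30 min, ex 525/em 598 nm.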
IDH1 R132H inh: human IDH1 R132H inhibition. AID 602179. O75874. Potency, µM (highest dose often 76.6 µM), for inactives: at the highest dose activity change, negative = inhibition, usual class: inhibitors. actives 0.093% (n = 390,000). IDH1-R132H enzyme, NADPH consumption, diaphorase/resazurin fluorescence; note: nearly all actives have a fitted effect of over 65% in size
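IDH1-R132H (0.5 ug/mL) preincubated 30 min with compound, then NADPH (0.016 mM) and alpha-KG (2 mM) added; 80 min at RT, pH 7.5. Remaining NADPH coupled via diaphorase/resazurin to fluorescence (540/590 nm); concentration-response curves normalized to no-enzyme control.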
TrxR1 substrate: is turned over as a substrate by rat TrxR1; O89049; purified TrxR1 substrate turnover, NADPH consumption readout; Potency, µM (doses to about 114 µM), for the others: top-dose activity change, negative = substrate turnover; actives 0.01% (n = 390,000); note: nearly all actives have a fitted effect of over 50% in size
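Rat TrxR1, dispensed at 90 nM, was prereduced with 400 uM NADPH (final) for 5 min at ~22 deg C, then incubated with compound 15 min before 400 uM selenite. A first-read NADPH fluorescence drop versus no-compound background flagged substrates.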
rTrxR1 inhibitor: inhibitors of rat thioredoxin reductase 1 | O89049 | actives 1% (n = 390,000) | Potency, µM (highest dose often 114 µM), without a hit: top-dose activity change, negative = inhibition, most hits filed as inhibitors | recombinant rTrxR1, NADPH fluorescence consumption, selenite substrate | AID 588453; note: nearly all actives have a fitted effect of over 65% in size
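Rat TrxR1 (90 nM in the dispensed reagent) was pre-reduced with 400 uM NADPH for 5 min at room temperature, then incubated with compound for 15 min. After 400 uM selenite was added, NADPH fluorescence (Ex 340/Em 450 nm) was followed for 8 min.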
TbPYK confirm: Trypanosoma brucei pyruvate kinase inhibition, cherry-pick confirmation; shares compounds with PLK1 PBD block; recombinant TbPYK, Kinase-Glo ATP luminescence; Potency, µM (highest dose often 76.9 µM), inactives show top-dose activity change, negative = inhibition, hits mostly inhibitors; actives 67% (n = 890); note: nearly all actives have a fitted effect of over 70% in size
TbPYK orthogonal: TbPYK inhibition, orthogonal confirmation; shares compounds with PLK1 PBD block; actives 62% (n = 890); recombinant TbPYK, ADP-Glo luminescence, 60 min; Potency, µM (top dose mostly 76.9 µM), inactives show at the highest dose activity change, negative = inhibition, most hits filed as inhibitors; note: nearly all actives have a fitted effect of over 75% in size
Active calls of the source: *; ? = inconclusive; / = no result shown; [ ] = remark or other dose. Calls come from the whole dose curve; as a rule, active = well fitted curve in the direction sought with a large enough effect; inconclusive = small, poorly fitted or top-dose-only effect, or another doubt; inactive = no such curve, though single readings can be large; an effect the other way counts as inactive or inconclusive. Unless noted, % is set by controls: 0 for no effect and ±100 for the full control effect; potency is the fitted concentration of half-maximal effect.

SMILES	PLK1 PBD block	VDR inh	Sfp inh	IDH1 R132H inh	TrxR1 substrate	rTrxR1 inhibitor	TbPYK confirm	TbPYK orthogonal
CN1c2ccccc2N(C)C1(C)c1ccccc1	4.2µM*	?	?	18%	-5%	?	3.2µM*	5µM*
O=C(COc1ccc2c(c1)CCC2)NCc1cccc(Cl)c1	21%	-6%	2%	9%	-11%	-8%	/	/
Cn1c(=O)n(C)c2cc(N3CCOCC3)c(NC(=O)c3ccc(Cl)cc3)cc21	/	12%	/	24%	2%	-2%	/	/
O=C(NNc1nc2cc3c(cc2s1)OCO3)c1ccccc1	-7%	-13%	?	6%	6%	18%	/	/
COC1=CC(=O)OC(c2cccc(Cl)c2)C1 (stereo not drawn)	-12%	/	/	/	/	/	/	/
O=C(C[n+]1cccc(Br)c1)c1ccc2c(c1)CCCC2	/	/	/	/	0%	-12%	/	/
CC(Nc1oc(-c2ccccc2)nc1-c1ccc(C(F)(F)F)cc1)c1ccccc1 (stereo not drawn)	/	12%	?	/	/	/	/	/
COc1ccc(OCC(=O)Nc2cccc(S(=O)(=O)N(C)c3ccccc3)c2)c([N+](=O)[O-])c1	6%	-2%	/	-2%	4%	8%	/	/
CC(C)c1ccc(CNC(=O)c2ccc(N3CCCC3)c(NC(=O)NCc3ccc(F)cc3)c2)cc1	/	10%	/	-21%	7%[57.1 µM]	22%[57.1 µM]	/	/
COc1ccc(NS(=O)(=O)c2cc(NC(=O)C3CC3)ccc2N2CCCCC2)cc1	-10%	-8%	16%	0%	-3%	18%	/	/
NCc1ccc2[nH]c(=O)[nH]c2c1	3%	?	23%	7%	-6%	22%[57.1 µM]	/	/
Cc1cc(C(F)F)n2nc(C(=O)Nc3ccc(C(C)C)cc3)nc2n1	/	-12%	/	0%	-14%	-5%	/	/
COC(=O)c1ccc(C2/C(=C(\O)c3ccc4c(c3)OCCO4)C(=O)C(=O)N2CCCN(C)C)cc1 (stereo not drawn)	-6%	6%	8%	3%	-7%	2%	/	/
O=C(c1ccccc1)c1ccccc1N1C(=O)C=CC1=O	3.4µM*	25µM*	1.3µM*	6%	13%[57.1 µM]	2.2µM*	4µM*	4µM*
COc1ccc(OC)c(N=c2ssnc2Cl)c1	2.7µM*	?	8.9µM*	-4%	-11%	-22%[57.1 µM]	16µM*	14µM*
O=C1c2cccc3cccc(c23)C(=O)C1(O)O	?	?	/	11%	1%[57.1 µM]	-10%[57.1 µM]	6.3µM*	5µM*
CCOc1ccc(NC(=O)CCC(=O)c2ccc(OC)cc2)cc1	-14%	-7%	-4%	8%	7%	40%	/	/
CCOc1ccc(N(CC(=O)NC2CCCCCC2)S(=O)(=O)c2c(C)noc2C)cc1	-14%	-5%	17%	5%	1%	18%	/	/
CC1=C(C(N)=O)C(c2ccccc2[N+](=O)[O-])n2ncnc2N1 (stereo not drawn)	8.4µM*	25µM*	40µM*	7%	-6%	1%	25µM*	?
COC(=O)c1c(-c2ccc(C(C)(C)C)cc2)csc1NC(=O)C1C2CCC(O2)C1C(=O)O (stereo not drawn)	2.7µM*	45µM*	11µM*	1%	-1%	-11%	4.5µM*	14µM*
Cc1c(N2C(=O)/C(=C\c3ccccc3O)SC2=S)c(=O)n(-c2ccccc2)n1C	1.7µM*	?	13µM*	6%	-8%	11%	4.5µM*	7.9µM*
COc1ccccc1N1CSC2=C(C#N)C(c3ccc(SC)cc3)CC(=O)N2C1 (stereo not drawn)	19µM*	22µM*	3.5µM*	17%	-5%[57.1 µM]	13µM*	2.5µM*	2.2µM*
CCN(CC)c1ccc(NC(=O)Cn2cc3c(n2)CCC(C)C3)c(C)c1 (stereo not drawn)	0%	1%	-26%	1%	-10%	3%[57.1 µM]	22µM*	?
C#C[C@@]1(O)CC[C@@H]2[C@H]3CCC4=C/C(=N\O)CC[C@H]4[C@@H]3CC[C@]21CC	/	-27%	-9%	/	/	/	/	/
Cc1ccc(C(=O)NCC#N)cc1	1%	-12%	15%	-1%	0%[57.1 µM]	11%[57.1 µM]	/	/
SMILES	PLK1 PBD block	VDR inh	Sfp inh	IDH1 R132H inh	TrxR1 substrate	rTrxR1 inhibitor	TbPYK confirm	TbPYK orthogonal
O=C(NC(=S)Nc1ccccc1N1CCCC1)c1ccc(-c2cccc([N+](=O)[O-])c2)o1	?	-15%	-6%	10%	7%[57.1 µM]	0%[57.1 µM]	/	/
CC(=O)C1=C(C)NC(SCC(N)=O)=C(C#N)C1CC(C)C (stereo not drawn)	-18%	79µM*	7%	6%	1%	-34%	7.1µM*	8.9µM*
Cn1c(N)c(C(=O)COC(=O)c2cc(-c3ccccc3)nc3ccccc23)c(=O)n(Cc2ccccc2)c1=O	1%	0%	3%	1%[38.3 µM]	9%	21%	/	/
O=S(=O)(O)c1cc(O)c(N=Nc2ccc(O)cc2O)c2ccccc12	?	52%	/	20%	-2%[2.29 µM]	-72%[57.1 µM]	11µM*	?
COc1ccc(CCn2c(=S)[nH]c(=O)c3[nH]cnc32)cc1OC	/	2%	/	/	4%	-2%	/	/
CCn1c(C(=O)N2CCCC(C(=O)NCCc3ccc(C)cc3)C2)cc2sccc21 (stereo not drawn)	1%	0%	-5%	5%	-6%	9%	16µM*	32µM*
CN(C)c1ccc(-c2nc3cnccn3c2Nc2cccc(C(F)(F)F)c2)cc1	/	9%	/	-27%	-8%	-8%	/	/
O=c1c([N+](=O)[O-])c(N2CCCC2)c2ccccc2n1-c1ccccc1	1%	7%	4%	0%	-4%	-6%	/	/
O=C(O)c1ccc2nc3c(nc2c1)-c1ccccc1C3=O	30µM*	?	7%	4%	-5%[57.1 µM]	20%[57.1 µM]	20µM*	?
S=C(c1ccc(-c2ccc(Cl)cc2Cl)o1)N1CCCC1	?	?	14µM*	13%	-2%	-6%	?	?
C[C@H]1[C@H](C)CC[C@]2(C=O)CC[C@]3(C)C(=CC[C@@H]4[C@@]5(C)C[C@@H](O)[C@H](O)[C@@](C)(CO)[C@@H]5CC[C@]43C)[C@H]12	/	0%	43%	/	/	/	/	/
O=c1cc(C(F)(F)F)[nH]c(=S)n1-c1ccccc1	?	-28%	35µM*	14%	10%[57.1 µM]	?	14µM*	11µM*
CC(=O)Nc1ccc(S(=O)(=O)NNc2cccc(C)c2)cc1	12µM*	79µM*	-88%	-1%	2%	-7%	?	18µM*
Cc1ccc(NC(=O)c2cc(-n3cnnc3)ccc2Cl)cc1	-1%	7%	2%	2%	5%	18%	/	/
